The source of these data is PubChem BioAssay (NCI).

About 83,000 compounds went through this panel and 20% of them were active in at least one assay; those are over-represented in the sample as a whole.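 Step 1: grow cells in 96-well plates. Step 2: add test compound at a single concentration. Step 3: incubate 48 h. Step 4: record percent growth.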 Activity calls are given as the source filed them. How the source made its calls: active means growth percent below 10; inactive means the rest.

The subject of the assay is HL-60(TB) leukemia. Put plainly: NCI-60 one-dose screen, 48 h (100 = growth as untreated, 0 = no growth, -100 = all killed). As to conditions: 10 µM unless noted.
For `COC(=O)c1cc(-c2ccccc2)[nH]c1N/N=C/c1c(Cl)cccc1Cl`, the growth is -42.9% (active). For the compound `OCCCCc1nccc2c1[nH]c1ccccc12`, the growth is 73.7% (inactive). The result for `CCCCCCCCNC(=O)C(C)C` reads 99.7% (inactive).

Regarding `COc1ccc(/C=C2\SC(=O)N(CN3CCN(c4cc5c(cc4F)c(=O)c(C(=O)O)cn5C4CC4)CC3)C2=O)cc1`, the growth was 109% (inactive). The result for `O=c1[nH]c(=O)[nH]c(=S)[nH]1` reads 102% (inactive); that for `COCCOCCOCCOCCOc1ccc2c(c1)C(=O)c1nc3ncccc3c(=O)n1-2`, -64.6% (active); that for `COCCNC(C)=O`, 107% (inactive). The result for `COc1cc(C)c2c(=O)c3c(oc2c1)C(=O)c1c(O)c(OC)cc(O)c1C3=O` reads -45.4% (active); that for `O=C(Cc1ccc(F)c(F)c1)Nc1cc(C2(C(F)(F)F)CC2)nn1Cc1ccccc1`, 11.9% (inactive). Under `Cc1cccc2c1S/C(=C/c1ccc([N+](=O)[O-])cc1)C2=O` stands 101% (inactive); under `N=C(N)c1ccc(-c2ccc(-c3cc(Cl)cc(Cl)c3)s2)s1`, -67.9% (active); under `COc1ccc(/C=c2/c(=O)[nH]c3nc4sc(C)c(C)c4c(=O)n23)cc1`, 71.8% (inactive). Take `COc1ncc(-c2ccc3nccc(-c4ccnnc4)c3c2)cc1NS(=O)(=O)c1ccc(F)cc1F`: the growth is -13.8% (active). With `C=C(c1ccc(C(=O)O)cn1)c1cc2c(cc1C)C(C)(C)CCC2(C)C`, the growth was 84.9% (inactive). Under `CCOc1cc2ncc(C#N)c(Nc3ccc(OCc4cccc(F)c4)c(Cl)c3)c2cc1NC(=O)CCCCC1CCSS1` (stereo not given) stands 108% (inactive).
